Assay results from PubChem BioAssay AID1159580 (chemical genetic matrix, 2015).
Where “and” joins values, the source holds several entries; their conditions need not be identical. Equal entries are not always repeated. Among all 5,500 compounds or so, about 2,000 (36%) were called active. Another 18% or so got no clear call; they are omitted. Cut-off read from the data, not from the text of the source: active = normalized growth mostly below about 0.91 (no sharp cut-off); inconclusive = no clear call, values can overlap the other calls; inactive = mostly above about 0.92. Some of the results follow.

Experiment: chemical genetic growth profiling, strain panel (AID 1159580);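 note: tested at 20 µM; growth read once vehicle control cultures reached saturation at 30 °C; 1 = growth at the plate median or of vehicle wells; lower values mean less growth of the strain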
Conditions: S. cerevisiae deletion strains, growth OD

Measured: normalized growth

CC(C)c1c(O)ccc2c1CCC1C(C)(C)CCC[C@]21C (stereo partly specified)
inactive: locus YCL069W, strain vba3, stronger effect = lower value 0.932 | locus YDL005C, strain med2, stronger effect = lower value 0.961 | locus YDR001C, strain nth1, stronger effect = lower value 1 | locus YDR334W, strain swr1, stronger effect = lower value 0.974 | locus YEL037C, strain rad23, stronger effect = lower value 0.991 | locus YER111C, strain swi4, stronger effect = lower value 0.971 | locus YER155C, strain BEM2 (second series), stronger effect = lower value 0.925 | locus YFR010W, strain ubp6, stronger effect = lower value 0.929 | locus YGL173C, strain kem1, stronger effect = lower value 0.947 | locus YJL092W, strain hpr5, stronger effect = lower value 0.926 | locus YJL115W, strain asf1, stronger effect = lower value 1.02 | locus YJL154C, strain vps35, stronger effect = lower value 1.01
active: locus YAL013W, strain DEP1, stronger effect = lower value 0.063 | locus YAL021C, strain ccr4, stronger effect = lower value 0.888 | locus YAL026C, strain drs2, stronger effect = lower value 0.451 | locus YAL030W, strain snc1, stronger effect = lower value 0.319 | locus YBL061C, strain skt5, stronger effect = lower value 0.329 | locus YBR009C, strain hhf1, stronger effect = lower value 0.182 | locus YBR021W, strain FUR4, stronger effect = lower value 0.517 | locus YBR023C, strain chs3, stronger effect = lower value 0.43 | locus YBR171W, strain sec66, stronger effect = lower value 0.606 | locus YBR229C, strain ROT2, stronger effect = lower value 0.245 | locus YBR231C, strain swc5, stronger effect = lower value 0.258 | locus YBR279W, strain paf1, stronger effect = lower value 0.769 | locus YCL011C, strain gbp2, stronger effect = lower value 0.365 | locus YCL016C, strain dcc1, stronger effect = lower value 0.353 | locus YCL029C, strain bik1, stronger effect = lower value 0.29 | locus YCR088W, strain abp1, stronger effect = lower value 0.848 | locus YDL035C, strain GPR1, stronger effect = lower value 0.118 | locus YDL040C, strain nat1, stronger effect = lower value 0.749 | locus YDL074C, strain BRE1, stronger effect = lower value 0.111 | locus YDL101C, strain DUN1, stronger effect = lower value 0.185 | locus YDL134C, strain PPH21, stronger effect = lower value 0.0876 | locus YDL185W, strain tfp1, stronger effect = lower value 0.135 | locus YDL192W, strain arf1, stronger effect = lower value 0.139 | locus YDR069C, strain doa4, stronger effect = lower value 0.842 | locus YDR101C, strain arx1, stronger effect = lower value 0.43 | locus YDR137W, strain rgp1, stronger effect = lower value 0.134 | locus YDR150W, strain NUM1, stronger effect = lower value 0.399 | locus YDR159W, strain sac3, stronger effect = lower value 0.304 | locus YDR162C, strain NBP2, stronger effect = lower value 0.0592 | locus YDR195W, strain ref2 0.163 | locus YDR297W, strain sur2, stronger effect = lower value 0.353 | locus YDR318W, strain mcm21, stronger effect = lower value 0.182 | locus YDR335W, strain msn5, stronger effect = lower value 0.863 | locus YDR388W, stronger effect = lower value 0.38 | locus YDR392W, strain spt3, stronger effect = lower value 0.141 | locus YDR502C, strain sam2, stronger effect = lower value 0.185 | locus YEL003W, strain gim4, stronger effect = lower value 0.543 | locus YEL061C, strain CIN8 (second series), stronger effect = lower value 0.667 | locus YER015W, strain faa2, stronger effect = lower value 0.548 | locus YER016W, strain bim1, stronger effect = lower value 0.302 | locus YER110C, stronger effect = lower value 0.713 | locus YER155C, strain BEM2, stronger effect = lower value 0.0776 | locus YER167W, strain BCK2, stronger effect = lower value 0.0994 | locus YGL078C, strain dbp3, stronger effect = lower value 0.835 | locus YGL086W, strain mad1, stronger effect = lower value 0.135 | locus YGL167C, strain pmr1, stronger effect = lower value 0.248 | locus YGL227W, strain vid30, stronger effect = lower value 0.691 | locus YGL240W, strain doc1, stronger effect = lower value 0.822 | locus YGL248W, strain PDE1, stronger effect = lower value 0.113 | locus YGL253W, strain hxk2, stronger effect = lower value 0.67 | locus YGR135W, strain pre9, stronger effect = lower value 0.373 | locus YGR252W, strain gcn5, stronger effect = lower value 0.212 | locus YHR013C, strain ard1, stronger effect = lower value 0.548 | locus YHR027C, strain rpn1, stronger effect = lower value 0.527 | locus YHR030C, strain SLT2, stronger effect = lower value 0.06 and 0.129 | locus YHR079C, strain IRE1 (second series), stronger effect = lower value 0.335 | locus YHR079C, strain IRE1, stronger effect = lower value 0.215 | locus YHR094C, strain hxt1, stronger effect = lower value 0.272 | locus YHR129C, strain ARP1, stronger effect = lower value 0.0824 | locus YHR142W, strain chs7, stronger effect = lower value 0.682 | locus YHR200W, strain rpn10, stronger effect = lower value 0.309 | locus YIL066C, strain RNR3, stronger effect = lower value 0.111 | locus YIL073C, strain SPO22, stronger effect = lower value 0.181 | locus YIL125W, strain kgd1, stronger effect = lower value 0.395 | locus YIR030C, strain dcg1, stronger effect = lower value 0.292 | locus YJL095W, strain BCK1 (second series), stronger effect = lower value 0.103 | locus YJL095W, strain BCK1, stronger effect = lower value 0.0705 and 0.204 | locus YJL129C, strain trk1, stronger effect = lower value 0.259 | locus YJL134W, strain LCB3, stronger effect = lower value 0.373 | locus YJL164C, strain tpk1, stronger effect = lower value 0.197 | locus YJL166W, strain qcr8, stronger effect = lower value 0.32 | locus YJL168C, strain set2, stronger effect = lower value 0.725 | locus YJL187C, strain SWE1 (second series), stronger effect = lower value 0.117 | locus YJL187C, strain SWE1, stronger effect = lower value 0.403
